# Test results as given in PubChem BioAssay (Tox21).
# Where “and” joins values, the source holds several entries; their conditions need not be identical. Identical values can stand only once. Records with an inconclusive call do not appear. Where a call stands in place of a potency, no number is given. More than one record can exist for a structure, and the calls need not agree. Calls of active or inactive are those of the source. Unless noted, calls follow the shape of the dose curve; as a rule, active = well fitted curve in the direction sought with a large enough effect in the repeat runs; inconclusive = weak or mixed curves; inactive = no such curve, though single readings can be large; an effect the other way counts as inactive or inconclusive.
# Tests used:
# [1] = qHTS assay for small molecule agonists of the p53 signaling pathway - cell viability (AID 651633; calls by dose curve; also: nearly all actives have a fitted effect of over 30% in size; also: potency is read from the fitted curve at half-maximal effect); conditions: p53RE-bla HCT-116 viability, ATP luminescence, 16 h; series mostly up to 83.3 µM
# Procedure, shortened: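 p53RE-bla cells were treated with compound for 16 hours at 37 C. Cytotoxicity was then measured as CellTiter-Glo luminescence after 30 min at room temperature.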
# [2] = qHTS assay for small molecules that induce genotoxicity in human embryonic kidney cells expressing luciferase-tagged ATAD5 - cell viability (AID 651634; calls by dose curve; also: nearly all actives have a fitted effect of over 25% in size; also: potency is read from the fitted curve at half-maximal effect); conditions: HEK293T ATAD5-luc cells viability, CellTiter-Fluor, 15.5 h; series mostly up to 83.3 µM
# Procedure, shortened: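 Fluorescence from CellTiter-Fluor, reporting protease activity within live cells, served as the viability read-out. HEK293T cells carrying luciferase-tagged ATAD5 had been treated with compound for 15.5 hr at 37C.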
# [3] = qHTS assay for small molecule disruptors of the mitochondrial membrane potential - cell viability (AID 720634; calls by dose curve; also: nearly all actives have a fitted effect of over 20% in size; also: potency is read from the fitted curve at half-maximal effect); conditions: HepG2 viability, ATP luminescence (CellTiter-Glo), 1 h; series mostly up to 83.2 µM
# Procedure, shortened: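 Cells: HepG2, 2,000/well, attached overnight. Compound 1 hr, 37 C/5% CO2. +m-MPI dye, +CellTiter-Glo 30 min RT. Readout: luminescence (ATP).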
# [4] = qHTS assay for small molecule disruptors of the mitochondrial membrane potential (AID 720635); conditions: HepG2 mitochondrial membrane potential, Mito-MPS dye ratio; series mostly up to 83.2 µM; also: potency is read from the fitted curve at half-maximal effect
# Procedure, shortened: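 HepG2 cells exposed to compound 1 hr at 37C, then Mito-MPS dye 30 min. Ratio read of aggregate (540/590 nm) versus monomer (490/535 nm) fluorescence.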
# [5] = qHTS assay to test for compound auto fluorescence at 590 nm (red) in HepG2 cells (AID 720674); conditions: HepG2 autofluorescence, red 540/590 nm, 1 h; series mostly up to 91.3 µM
# Procedure, shortened: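 HepG2 cells, 2,000 per well in MEM with 10% FBS, attached overnight at 37 C, then got 23 nL compound or DMSO. After 1 hr at 37 C, 5% CO2, red fluorescence was read at 540/590 nm against Rose Bengal sodium as reference.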
# [6] = qHTS assay to test for compound auto fluorescence at 535 nm (green) in HepG2 cells (AID 720675); conditions: green autofluorescence 485/535 nm, 1 h; series mostly up to 91.3 µM
# [7] = qHTS assay to test for compound auto fluorescence at 460 nm (blue) in HEK293 cells (AID 720678); conditions: blue autofluorescence 405/460 nm; series mostly up to 91.3 µM
# Procedure, shortened: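 HEK293, 2,000 cells/well, 10% dialyzed FBS; attach 4-5 hr 37C; pin compound or DMSO; o/n 37C/5% CO2; fluorescence 405/460 nm; triamterene-equivalent units.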
# [8] = qHTS assay to test for compound auto fluorescence at 590 nm (red) in HEK293 cells (AID 720679); conditions: red autofluorescence 540/590 nm; series mostly up to 91.3 µM
# Procedure, shortened: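 Intensity at 540nm excitation and 590nm emission is reported as Rose Bengal sodium-equivalent autofluorescence. Measurements followed overnight exposure (37C, 5% CO2) of HEK293 cells, 2,000 per well, to 23 nL compound.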
# [9] = qHTS assay to test for compound auto fluorescence at 535 nm (green) in HEK293 cells (AID 720680); conditions: green autofluorescence 485/535 nm; series mostly up to 91.3 µM
# [10] = qHTS assay to test for compound auto fluorescence at 460 nm (blue) in HEK293 cell free culture (AID 720681); conditions: cell-free medium, autofluorescence 405/460 nm (blue); series mostly up to 91.3 µM
# Procedure, shortened: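 Compounds were added to cell-free DMEM with 10% FBS and fluorescence read directly. The blue channel used 405 nm excitation and 460 nm emission, with triamterene as the reference fluorophore.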
# [11] = qHTS assay to test for compound auto fluorescence at 590 nm (red) in HEK293 cell free culture (AID 720683); conditions: cell-free medium autofluorescence, Ex540/Em590 red; series mostly up to 91.3 µM
# Procedure, shortened: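 Cell-free wells of DMEM with 10% FBS received compound, and intrinsic fluorescence was read at excitation/emission 540/590 nm. Values expressed as equivalence to Rose Bengal sodium.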
# [12] = qHTS assay to test for compound auto fluorescence at 590 nm (red) in HepG2 cell free culture (AID 720684); conditions: cell-free medium autofluorescence, red 540/590 nm; series mostly up to 91.3 µM
# Procedure, shortened: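 Compound was pinned into wells holding MEM with 10% FBS and no cells, and red fluorescence was read at Ex/Em 540/590 nm. Signal is expressed as auto fluorescence equivalency relative to Rose Bengal sodium.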
# [13] = qHTS assay to test for compound auto fluorescence at 460 nm (blue) in HepG2 cell free culture (AID 720685); conditions: Cell-free culture medium, blue autofluorescence 405/460 nm; series mostly up to 91.3 µM
# Procedure, shortened: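 Compound (23 nL) or DMSO pinned into cell-free MEM with 10% FBS; blue fluorescence read at 405/460 nm excitation/emission, expressed as auto-fluorescence equivalency to triamterene.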
# [14] = qHTS assay to test for compound auto fluorescence at 535 nm (green) in HepG2 cell free culture (AID 720686); conditions: Cell-free medium, green autofluorescence 485/535 nm; series mostly up to 91.3 µM
# [15] = target: Glucocorticoid receptor (Homo sapiens) (UniProt P04150); assay: qHTS assay to identify small molecule agonists of the glucocorticoid receptor (GR) signaling pathway (AID 720691; active = well fitted activation curve with a large enough effect in the signal ratio in the repeat runs, not every such curve was filed as active; the % refers to the signal ratio); conditions: GR-bla HeLa, beta-lactamase reporter ratio, 18 h; series mostly up to 62.4 µM
# Procedure, shortened: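 Fluorescence intensity from LiveBLAzer B/G FRET substrate (2 h, room temperature) reports beta-lactamase expression driven by the glucocorticoid response element in GR-bla HeLa cells after 18 h compound exposure at 37 C.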
# [16] = target: Glucocorticoid receptor (Homo sapiens) (UniProt P04150); assay: qHTS assay to identify small molecule antagonists of the glucocorticoid receptor (GR) signaling pathway (AID 720692; active = well fitted inhibition curve with a large enough effect in the signal ratio in the repeat runs, not every such curve was filed as active; the % refers to the signal ratio; also: potency is read from the fitted curve at half-maximal effect); conditions: GR-bla HeLa, beta-lactamase FRET ratio, dexamethasone-stimulated, 18 h; series mostly up to 58.5 µM
# Procedure, shortened: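 HeLa GR-bla cells; cmpd + dex 5 nM final, 18 h 37 C; LiveBLAzer B/G FRET substrate 2 h RT; fluorescence intensity read. Antagonist mode, qHTS.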
# [17] = qHTS assay for small molecules that induce genotoxicity in human embryonic kidney cells expressing luciferase-tagged ATAD5 (AID 651632); conditions: HEK293T ATAD5-luciferase induction, 16 h; series mostly up to 83.3 µM; also: nearly all actives have a fitted effect of over 15% in size
# Procedure, shortened: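 ATAD5-luc HEK293T, 2,000 cells/well; cpd or DMSO pin-transferred; 16 hr, 37C/5% CO2; Amplite 30 min RT; luminescence.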
# [18] = qHTS assay to test for compound auto fluorescence at 535 nm (green) in HEK293 cell free culture (AID 720682); conditions: cell-free medium, green autofluorescence 485/535 nm, stronger effect = higher value; series mostly up to 91.3 µM
# Procedure, shortened: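 Compounds were pin-transferred into cell-free DMEM with 10% FBS, and green fluorescence was read at excitation 485 nm and emission 535 nm. Intensities were expressed as fluorescein-equivalent values.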
# [19] = qHTS assay to test for compound auto fluorescence at 460 nm (blue) in HepG2 cells (AID 720687); conditions: autofluorescence 405/460 nm, 1 h; series mostly up to 91.3 µM
# Procedure, shortened: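 HepG2 cells in MEM with 10% FBS, attached overnight at 37 C, were exposed to compound or DMSO for 1 hr at 37 C, 5% CO2. Blue fluorescence was read at 405/460 nm, with triamterene as reference fluorophore.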
# Chain of Glucocorticoid receptor (Homo sapiens) (P04150 whole entry, looked up): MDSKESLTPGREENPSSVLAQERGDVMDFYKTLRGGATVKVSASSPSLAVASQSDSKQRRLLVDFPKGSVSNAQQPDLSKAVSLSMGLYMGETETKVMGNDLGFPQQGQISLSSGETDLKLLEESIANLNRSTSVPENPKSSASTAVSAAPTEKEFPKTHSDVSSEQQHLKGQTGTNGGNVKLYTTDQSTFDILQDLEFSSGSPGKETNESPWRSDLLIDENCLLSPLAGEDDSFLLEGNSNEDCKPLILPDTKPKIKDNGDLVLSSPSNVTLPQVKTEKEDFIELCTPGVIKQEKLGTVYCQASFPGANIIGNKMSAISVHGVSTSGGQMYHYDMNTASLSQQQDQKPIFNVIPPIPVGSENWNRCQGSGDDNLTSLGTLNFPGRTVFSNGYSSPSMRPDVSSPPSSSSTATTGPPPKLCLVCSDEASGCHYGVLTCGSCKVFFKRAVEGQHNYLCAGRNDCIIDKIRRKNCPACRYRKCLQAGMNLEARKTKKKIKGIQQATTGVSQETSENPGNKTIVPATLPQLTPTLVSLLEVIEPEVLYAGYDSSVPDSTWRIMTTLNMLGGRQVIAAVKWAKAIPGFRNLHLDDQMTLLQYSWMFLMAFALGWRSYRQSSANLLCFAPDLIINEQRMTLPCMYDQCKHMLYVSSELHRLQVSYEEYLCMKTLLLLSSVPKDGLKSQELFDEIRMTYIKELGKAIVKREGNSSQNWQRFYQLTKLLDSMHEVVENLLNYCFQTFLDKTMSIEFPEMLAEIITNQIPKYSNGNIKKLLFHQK
SMILES,Potency [1],Potency [2],Potency [3],Potency [4],outcome [5],outcome [6],Potency [7],outcome [8],outcome [9],Potency [10],outcome [11],outcome [12],Potency [13],outcome [14],outcome [15],Potency [16],Potency [17],outcome [18],Potency [19]
CC(O)CN(CC(C)O)CC(C)O (stereo unspecified),inactive,inactive,inactive,inactive,inactive,inactive,inactive,inactive,inactive,inactive,inactive,inactive,inactive,inactive,inactive,inactive,–,–,–
CCOC(=O)c1ccccc1N,inactive,inactive,inactive,inactive,inactive,inactive,inactive,inactive,inactive,inactive,inactive,inactive,–,inactive,inactive,inactive,inactive,–,–
CC1=C(C(=O)Nc2ccccc2)SCCO1,inactive,inactive,inactive,–,inactive,inactive,inactive,inactive,inactive,inactive,inactive,inactive,inactive,inactive,inactive,inactive,–,inactive,inactive
ClC(Cl)(Cl)c1ccccc1,inactive,inactive,inactive,inactive,inactive,inactive,inactive,inactive,inactive,inactive,inactive,inactive,–,inactive,inactive,inactive,inactive,–,–
CCC(=O)Nc1ccc(Cl)c(Cl)c1,inactive,inactive,54.5 µM (active),31.3 µM (active) and 30.6 µM (active),inactive,inactive,inactive,inactive,inactive,inactive,inactive,inactive,inactive,inactive,–,–,–,inactive,–
O=S(=O)(O)C(F)(F)C(F)(F)C(F)(F)C(F)(F)C(F)(F)C(F)(F)C(F)(F)C(F)(F)F,inactive and 48.6 µM (active),inactive,–,–,inactive,inactive,inactive,inactive,inactive,inactive,inactive,inactive,inactive,inactive,–,–,inactive,inactive,–
Oc1ccc(Cl)cc1Cc1ccccc1,55.1 µM (active),–,13.3 µM (active) and 21.7 µM (active) and 15.4 µM (active),5.96 µM (active) and 2.43 µM (active) and 1.55 µM (active),inactive,inactive,inactive,inactive,inactive,inactive,inactive,inactive,inactive,inactive,–,–,inactive,–,–
COc1ccc(C=O)cc1OC,inactive,inactive,inactive,–,inactive,inactive,inactive,inactive,inactive,inactive,inactive,inactive,inactive,inactive,–,–,inactive,–,–
COP(=S)(OC)SCn1nnc2ccccc2c1=O,inactive,inactive,–,–,inactive,inactive,inactive,inactive,inactive,inactive,inactive,inactive,inactive,inactive,–,–,inactive,–,inactive
CCC[CH2][Sn]([Cl])([Cl])[CH2]CCC,2.2 µM (active) and 969 nM (active),694 nM (active) and 34.4 nM (active),–,–,inactive,inactive,inactive,inactive,inactive,inactive,inactive,inactive,–,inactive,–,–,inactive,–,inactive
[CH3][Sn]([Cl])([Cl])[Cl],inactive,inactive,inactive,inactive,inactive,inactive,inactive,inactive,inactive,inactive,inactive,inactive,–,inactive,inactive,inactive,inactive,–,–
CC(C)(c1ccc(OCC2CO2)cc1)c1ccc(OCC2CO2)cc1 (stereo unspecified),61.9 µM (active) and 61.1 µM (active),inactive,–,–,inactive,inactive,inactive,inactive,inactive,inactive,inactive,inactive,inactive,inactive,inactive,49 µM (active),inactive,inactive,inactive
C=C(C)C#N,inactive,inactive,–,–,inactive,inactive,inactive,inactive,inactive,inactive,inactive,inactive,–,inactive,–,–,inactive,inactive,inactive
